Compound activity: PubChem BioAssay, NMMLSC
Shown are actives, neighbours in structure and some others; about 3.5% of the full set was active somewhere.
Autofluor counter: compound fluorescence in toxin protease inhibitor counterscreen | compound autofluorescence counterscreen, microsphere flow cytometry; stronger effect = higher value | fluorescence intensity (no concentration beside the values) | 3.1% of 360,000 active; in the data active = fluorescence intensity above about 16000; inconclusive = no clear call, values can overlap the other calls
BoNT A protease: BoNT A light chain protease inhibition; AID 588499; 0.17% of 360,000 active; inhibition, % at 10 µM; multiplex microsphere protease substrate cleavage, flow cytometry
Anthrax LF inh2: inhibitors of Bacillus anthracis lethal factor protease | multiplex microsphere protease cleavage assay, LF | inhibition, % at 10 µM | 0.12% of 360,000 active | AID 588501
Target sequence (P15917 whole entry, looked up): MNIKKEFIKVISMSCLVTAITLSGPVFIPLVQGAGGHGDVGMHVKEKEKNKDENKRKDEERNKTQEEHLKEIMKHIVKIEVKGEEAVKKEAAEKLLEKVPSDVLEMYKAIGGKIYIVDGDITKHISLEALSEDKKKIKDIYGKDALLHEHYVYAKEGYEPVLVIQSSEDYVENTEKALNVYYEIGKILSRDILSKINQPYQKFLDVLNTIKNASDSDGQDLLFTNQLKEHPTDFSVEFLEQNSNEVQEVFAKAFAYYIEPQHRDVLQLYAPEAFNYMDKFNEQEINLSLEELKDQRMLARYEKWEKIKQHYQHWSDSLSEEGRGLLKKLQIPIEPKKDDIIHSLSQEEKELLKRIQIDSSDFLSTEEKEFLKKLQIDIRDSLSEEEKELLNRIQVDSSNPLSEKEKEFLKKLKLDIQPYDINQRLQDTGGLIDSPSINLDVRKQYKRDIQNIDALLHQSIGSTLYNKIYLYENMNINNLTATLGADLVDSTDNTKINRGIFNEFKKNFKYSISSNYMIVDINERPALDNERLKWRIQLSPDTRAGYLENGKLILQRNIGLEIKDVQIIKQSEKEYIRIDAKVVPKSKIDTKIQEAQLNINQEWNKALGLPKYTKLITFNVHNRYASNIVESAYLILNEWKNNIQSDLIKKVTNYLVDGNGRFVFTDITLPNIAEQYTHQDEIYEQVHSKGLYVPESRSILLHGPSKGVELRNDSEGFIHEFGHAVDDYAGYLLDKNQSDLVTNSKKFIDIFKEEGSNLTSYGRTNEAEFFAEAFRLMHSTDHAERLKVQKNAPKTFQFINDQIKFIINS
BoNT F protease: blocks Botulinum neurotoxin F light chain protease; Multiplex microsphere protease cleavage assay, flow cytometry; inhibition, % at 10 µM; 0.22% of 360,000 active; AID 588497; in the data active = inhibition above about 35%, passing the limit was not always enough; inconclusive = no clear call, values can overlap the other calls
Numbers stand for hits; 0 = inactive; ? = inconclusive. Rule as the data show it, unless noted: active = inhibition above about 30%; inconclusive = no clear call, values can overlap the other calls; inactive = below that.

SMILES | Autofluor counter | BoNT A protease | Anthrax LF inh2 | BoNT F protease
Cc1ccc(NC(=O)COC(=O)C2(c3ccc(Cl)cc3)CCCC2)cc1 | 0 | 0 | 0 | 0
CCC(C)C(N)C(=O)N1CCCC1C(=O)NC(C(=O)O)C(C)CC (stereo not drawn) | 0 | 0 | 0 | 0
COc1ccc(CNC2=CC(=O)CC(C)(C)C2)cc1 | 24712 | 0 | 0 | 0
Cc1ccc([N+](=O)[O-])cc1NC(=O)CCCOc1ccccc1 | 16846 | 0 | 0 | 0
O=C(CSc1ccc(-c2ccc(F)cc2)nn1)N1CCOCC1 | 0 | 0 | 0 | 0
CCn1c(C)nc2cc(C(=O)NN=Cc3ccc([N+](=O)[O-])cc3)ccc21 | 0 | 0 | 0 | 0
CCC(C)[C@H](NC(=O)NCC1CCCO1)C(=O)OC (stereo partly drawn) | 24826 | 0 | 0 | 0
CCN(CC)S(=O)(=O)c1ccc(S(=O)(=O)Nc2ccc3c(c2)oc2ccccc23)cc1 | 20070 | ? | 0 | 0
CC(=O)Nc1nc(SCc2ccc(Cl)cc2Cl)n[nH]1 | 19910 | ? | 0 | 0
Cc1ccc(Cn2c(-n3nc(C)cc3C)nc3c2c(=O)[nH]c(=O)n3C)cc1 | 22348 | 0 | 0 | 0
Cc1cccc(C)c1NC(=O)C1c2ccccc2OCC(=O)N1CCc1c[nH]c2ccccc12 (stereo not drawn) | 0 | 0 | 0 | 0
CC1(C)OC(=O)C(=CNc2cccc(O)c2)C(=O)O1 | 0 | 0 | 0 | 0
CN(CC(=O)NC1CCN(Cc2ccccc2)CC1)S(=O)(=O)c1ccc(Br)s1 | 0 | 0 | 0 | 0
CC(=O)c1ccc2c(c1)c(C#N)c1ccccc1[n+]2[O-] | 0 | 0 | 0 | 0
COc1cc2c(cc1OC)-c1cc(NC3CCCC3)nc(=O)n1CC2 | 22438 | ? | 0 | 0
O=C(NC(=S)Nc1ccccc1N1CCCC1)c1ccc(-c2cccc([N+](=O)[O-])c2)o1 | 19601 | ? | 0 | 0
O=C(CN(CCO)c1ccccc1)Nc1ccc(Cl)c(S(=O)(=O)N2CCOCC2)c1 | 0 | 0 | 0 | 0
Cc1ccc(-n2ncc(N(C)C)c(Cl)c2=O)cc1 | 0 | 0 | 0 | 0
Cc1ccc2[nH]c(=O)c(N3CCOCC3)c(-c3ccccc3)c2c1 | 25661 | ? | 0 | 0
Cc1ccccc1OCCN=Cc1c(O)n(C)c(=O)n(C)c1=O | 22922 | 0 | 0 | 0
CNc1ccc2ncc(-c3ccccc3NC(C)=O)n2n1 | 0 | 0 | 0 | 0
Cc1ccc(S(=O)(=O)N2CCCC2=O)c(C)c1N(C)S(C)(=O)=O | 0 | 0 | 0 | 0
CCOC(=O)C1=CCN(S(=O)(=O)c2ccccc2Cl)C1c1cccc(Cl)c1 (stereo not drawn) | 0 | 0 | 0 | 0
Cc1c(N2C(=O)CS/C2=N\N=C\c2ccccc2O)c(=O)n(-c2ccccc2)n1C | 16255 | ? | 0 | 0
CCN1CCN(Cc2ccc(OCc3ccccc3)cc2)CC1 | 20089 | 0 | 0 | 0
SMILES | Autofluor counter | BoNT A protease | Anthrax LF inh2 | BoNT F protease
CCCN(CCC)S(=O)(=O)c1ccc(NS(C)(=O)=O)cc1 | 0 | 0 | 0 | 0
Cc1cnc(C(=O)NC(Cc2ccccc2)c2ccccc2)cn1 (stereo not drawn) | 0 | 0 | 0 | 0
COc1ccc(-c2nnc3ccc(SC)nn23)cc1 | 17068 | 0 | 0 | 0
CCOC(=O)C1C2C=CC3(CN(Cc4cccs4)C(=O)C13)O2 (stereo not drawn) | 0 | 0 | 0 | 0
O=C1CC(SCCc2nc3ccccc3[nH]2)C(=O)N1c1ccc(F)cc1 (stereo not drawn) | 0 | 0 | 0 | 0
CCN1/C(=C\C=C\C2=[N+](CC)c3ccccc3C2(C)C)C(C)(C)c2ccccc21 | 0 | 92 | 0 | 0
O=C(Nc1ccccc1)C1CCCCC1 | 21764 | ? | 0 | 0
CN1CCN(c2nc(-c3ccccn3)nc3ccccc23)CC1 | 23212 | 0 | 0 | 0
CCOC(=O)c1cc(NC(=O)c2ccoc2C)cc(C(=O)OCC)c1 | 23038 | ? | 0 | 0
O=S(=O)(Nc1cccnc1)c1ccc(Br)c2ccccc12 | 0 | 0 | 0 | ?
CC(=O)NC1C(=O)N(CC(C)C)c2ccccc21 (stereo not drawn) | 21274 | 0 | 0 | 0
CCN(CC)S(=O)(=O)c1ccc2c(c1)nc(SCn1nnc3ccccc3c1=O)n2CC | 23084 | 0 | 0 | 0
Cc1ccc(Cn2nc(C)c(C(=O)NCC(c3ccc(F)cc3)N3CCOCC3)c2Cl)cc1 (stereo not drawn) | 0 | 0 | 0 | 0
Cc1ccc(-c2nc(S(=O)(=O)c3ccc(C)cc3)c(SCC(N)=O)o2)cc1 | 16360 | 0 | 0 | 0
Cc1ccc(Cl)cc1NC(=O)CCS(=O)(=O)c1cccc2nonc12 | 0 | 0 | 0 | 0
CC(C)(C)OC(=O)NCc1ccc(CNC(=O)c2[nH]cnc2C(=O)NC2CCN(C(=O)OC(C)(C)C)CC2)cc1 | 0 | 0 | 0 | 0
COC(=O)C1C(=O)C2=C(CC1C)NC(C)=C(C(=O)OC(C)C)C2c1ccc(OC)c(O)c1 (stereo not drawn) | 22658 | 0 | 0 | 0
COc1cccc(NC(=O)CN2C(=O)C3(OCCCO3)c3ccccc32)c1 | 22688 | ? | 0 | 0
CN1C(=O)S/C(=C/c2cccnc2)C1=O | 21884 | 0 | 0 | 0
Cc1ccc(CN2CC34C=CC(O3)C(C(=O)NCc3ccc5c(c3)OCO5)C4C2=O)cc1 (stereo not drawn) | 0 | 0 | 0 | 0
CCNS(=O)(=O)c1ccc(NS(C)(=O)=O)cc1 | 0 | 0 | 0 | 0
Cc1ccc(NC(=O)c2sc3ncn(CC(=O)N4CCOCC4)c(=O)c3c2C)c(Br)c1 | 0 | 0 | 0 | 0
Cc1ccc(-n2nnnc2SCC(=O)Nc2cc(C)on2)c(C)c1 | 0 | 0 | 0 | 0
O=C(c1cccn2c(=O)c3cc(Cl)ccc3nc12)N1CCOCC1 | 23073 | ? | 0 | 0
O=C(CSc1nc2ccccc2c(=O)n1NC(=O)c1ccccc1)c1ccc(Cl)cc1 | 19026 | ? | 0 | 0
SMILES | Autofluor counter | BoNT A protease | Anthrax LF inh2 | BoNT F protease
COCCn1c(=S)[nH]c2cc(C(=O)N3CCc4ccccc43)ccc2c1=O | 24139 | 0 | 0 | 0
CCOc1cccc(C(=O)N(Cc2ccc(F)cc2)C2CCS(=O)(=O)C2)c1 (stereo not drawn) | 21464 | ? | 0 | 0
Cc1c(NC(=O)c2cc(-c3ccc4c(c3)OCO4)on2)c(=O)n(-c2ccccc2)n1C | 0 | 0 | 0 | 0
CN(C)c1ccc(NS(=O)(=O)c2cc3c4c(c2)CC(=O)N4CCC3)cc1 | 0 | 0 | 0 | 0
C/C(N)=C(/C#N)C(=O)CSc1nc2cc(Cl)ccc2s1 | 24839 | ? | 0 | 0
O=C(NCc1ccccn1)Nc1cccc(F)c1 | 0 | 0 | 0 | 0
Cc1ccc2nsnc2c1NS(=O)(=O)c1c(C)ccc2nsnc12 | 22309 | 0 | 0 | 0
CCOC(=O)CNc1c(-c2ccc(O)cc2)nc2ccccn12 | 23116 | 0 | 0 | 0
Clc1ccc(-n2c(SCc3nc4ccccc4[nH]3)nnc2-c2ccncc2)cc1 | 21021 | 0 | 0 | 0
CC(=O)NCCc1nc2cc(NC(=O)c3ccc(F)cc3)ccc2n1C | 0 | 0 | 0 | 0
COc1ccc(NC(=O)CCc2ccccc2)cc1NC(=O)c1ccco1 | 19700 | 0 | 0 | 0
Cc1ccccc1NC(=S)N(CCN(C)C)C(C)c1ccccn1 (stereo not drawn) | 19817 | 0 | 0 | 0
